PubChem BioAssay (NCI)
The panel holds about 79,000 compounds, 15% with a hit somewhere; the sample as a whole holds those more often. Unmarked numbers belong to inactive results. Active and inactive are the calls of the source. Cut-off read from the data, not from the text of the source: active = growth inhibition above about 70%; inactive = the rest.

Test: NCI Yeast Anticancer Drug Screen. Data for the rad50 strain (AID 155);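 note: 0% = growth of vehicle-only cultures of the same strain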
Conditions: S. cerevisiae rad50 strain growth inhibition; at 50.0 µM; hits give high values
Summary of the method: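 Compounds were tested on a yeast strain with an engineered DNA damage repair alteration; the reported value is growth inhibition normalised to vehicle treatment.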

SMILES | growth inhibition
O=[N+]([O-])CCCCl | 2.05%
CCCC(C)c1ccc(SOO)cc1.[Fe] (stereo not given) | 19.9%
CC1(C)N=C(N)N=C(N)N1c1ccc(CCc2ccc(Cl)c(S(=O)(=O)F)c2)c(Cl)c1 | 99.3% (active)
CCN(CC)C(=S)SC1C(=O)NC(=O)NC1=O | 23.3%
C=C(C)[C@H]1CN[C@H](C(=O)O)[C@H]1CC(=O)O | -5.6%
CC(C)=CC(=O)N(C)C1C2CN3CCC(O2)C13 (stereo not given) | 7.3%
Nc1ccc([N+](=O)[O-])cc1[N+](=O)[O-] | -24.9%
CC1C(C(=O)c2ccc(-c3ccccc3)cc2)N1C(C)(C)C (stereo not given) | -10.4%
[Se]c1nc(N2CCOCC2)ncc1-c1ccccc1 | -18%
CCCCCCC[CH2][Sn][CH2]CCCCCCC.Nc1ncnc2c1ncn2C1OC(CO)C2[OH+][OH+]C21 (stereo not given) | 19.9%
CO/N=C1\CC(C)N2C(=O)C(C(C)C)NC(=O)C(NC(=O)c3c4nc5c(C(=O)NC6C(=O)NC(C(C)C)C(=O)N7C(C)CC(O)C7C(=O)N(C)CC(=O)N(C)C(C(C)C)C(=O)OC6C)ccc(C)c5oc-4c(C)c(=O)c3N)C(CO)OC(=O)C(C)N(C)C(=O)CN(C)C(=O)C12 (stereo not given) | 23.1%
O=P(Oc1ccccc1)(Oc1ccccc1)N(CCCl)CCCl | 0.2%
O=C(O)C1C2C=Cc3ccccc3C21 (stereo not given) | 4.5%
CC(NC1=NCCO1)c1ccco1 (stereo not given) | 4.45%
CCOP(=O)(CSCCC1(C)NC(=O)NC1=O)OCC (stereo not given) | 8.6%
